Only some compounds are listed: those with a hit (about 7.4% of all), similar ones and a draw of the others.
ELG1 genotox = induces genotoxicity in HEK293T cells with luciferase-tagged ELG1; hit rate 1.3% among 330,000; AID 504466; Potency, µM (titrated, usually from 46 µM), without a hit: top-dose activity change, positive = activation, actives largely listed as activators; HEK293T ELG1-luciferase reporter, luminescence, 16 h; further: % of control where 0% means no effect; nearly all actives have a fitted effect of over 60% in size
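Genotoxicity was scored as increased ELG1-luciferase reporter signal, measured by ONE-Glo luminescence (30 min, room temperature). Compound or vehicle exposure of the HEK293T reporter cells lasted 16 hr at 37°C.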
Rab9 prom act = Rab9 promoter activation; AID 485297; Potency, µM (series often up to 9.22 µM), without a hit: at the highest dose activation, negative = inhibition, usual class: activators; Huh7 Rab9 promoter-luciferase reporter, luminescence, 24 h; hit rate 2.8% among 320,000; further: % of control where 0% means no effect; nearly all actives have a fitted effect of over 60% in size
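Stable Rab9-luc Huh7, 1500 cells/well, 2 h settle; cmpd in DMSO, 24 h, 37 °C/5% CO2; luciferase reagent 10 min RT; luminescence.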
NPC1 promoter act = activators of NPC1 promoter | Huh7 NPC1 promoter luciferase reporter, 24 h | Potency, µM (top dose mostly 9.22 µM), inactives show at the highest dose activation, actives largely listed as activators | hit rate 2.4% among 320,000 | AID 485313; further: % of control where 0% means no effect; nearly all actives have a fitted effect of over 60% in size
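Luminescence from an NPC1 promoter-driven luciferase reporter in stably transfected Huh7 cells was measured after 24 h compound treatment at 37 °C, followed by 10 min ambient incubation with luciferase detection reagent.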
p53 reactivator = mutant p53 re-activation in reporter cells; H1299 p53-A138V BP100-luciferase reporter, luminescence, 24 h; Potency, µM (top dose mostly 92.2 µM), without a hit: at the top dose activity change, positive = activation, most hits filed as activators; hit rate 0.063% among 320,000; AID 504706; further: % of control where 0% means no effect; nearly all actives have a fitted effect of over 45% in size
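p53-null H1299 cells stably carrying temperature-sensitive p53-A138V and a BP100-luciferase reporter were pinned with compounds (4-point, 1:5 series) and held 24 hrs at 37 deg C. Luminescence was read 10 min after detection reagent.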
SMN2 splice enh = increases expression of the SMN2 splice variant; HEK293 SMN2-luciferase splicing reporter, luminescence, 30-36 h; AID 1458; hit rate 2.8% among 210,000; Potency, µM (highest dose often 46.1 µM), without a hit: at the highest dose activity change, positive = activation, most hits filed as activators; further: % of control where 0% means no effect; nearly all actives have a fitted effect of over 55% in size
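HEK293 cells carry an SMN2 […]–luciferase reporter in which exon 7 inclusion puts luciferase in frame. Cells were plated 10-12 h before compound addition, then incubated 30-36 h at 37C. ONE-Glo luminescence was read; sodium butyrate at 4.5 mM final served as control.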
FLuc counter = counter-screen for miR-21 project: firefly luciferase inhibitors or activators; Potency, µM (top dose mostly 57.5 µM), for the others: at the top dose activity change, negative = inhibition, hits mostly inhibitors; purified FLuc, Km substrates, luminescence inhibition; hit rate 6.9% among 360,000;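 further: plate controls were vehicle for no effect and reference inhibitor for full effect; nearly all actives have a fitted effect of over 55% in size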
Target sequence (P08659 whole entry, looked up): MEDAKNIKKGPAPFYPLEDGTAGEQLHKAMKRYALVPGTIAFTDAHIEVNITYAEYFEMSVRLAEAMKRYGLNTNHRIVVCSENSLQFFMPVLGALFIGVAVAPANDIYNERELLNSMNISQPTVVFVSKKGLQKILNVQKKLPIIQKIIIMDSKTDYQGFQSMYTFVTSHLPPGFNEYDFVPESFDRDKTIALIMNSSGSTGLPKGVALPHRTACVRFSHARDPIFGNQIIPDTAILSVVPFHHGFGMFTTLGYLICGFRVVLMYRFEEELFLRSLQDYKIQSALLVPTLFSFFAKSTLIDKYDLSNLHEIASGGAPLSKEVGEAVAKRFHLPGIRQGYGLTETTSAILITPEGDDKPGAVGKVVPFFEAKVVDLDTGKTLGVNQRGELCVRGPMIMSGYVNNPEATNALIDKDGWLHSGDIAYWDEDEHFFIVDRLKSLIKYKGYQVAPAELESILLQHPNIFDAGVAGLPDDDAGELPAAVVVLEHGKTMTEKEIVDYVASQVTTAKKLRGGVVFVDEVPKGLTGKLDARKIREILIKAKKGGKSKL
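Purified P. pyralis luciferase (10nM final) with 10uM D-luciferin and 10uM ATP (Km levels) in 50mM Tris acetate pH 7.5, 10mM Mg acetate, 0.01% Tween-20, 0.05% BSA; qHTS 6-point titration, ~60 µM downward; luminescence read.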
* = called active by the depositor; ? = inconclusive; / = no result given. The call rests on the fitted dose curve; in most records, active means well fitted curve in the direction sought with a large enough effect; inconclusive means small, poorly fitted or top-dose-only effect, or another doubt; inactive means no such curve, though single readings can be large; an effect the other way counts as inactive or inconclusive. Potency means the concentration at half of the fitted maximal effect.

SMILES	ELG1 genotox	Rab9 prom act	NPC1 promoter act	p53 reactivator	SMN2 splice enh	FLuc counter
CSCc1ccc(C(=O)Nc2ccc(C(N)=O)cc2)cc1	15µM*	2.8µM*	2µM*	24%	11µM*	5.4µM*
O=C(CNC(=O)c1ccccc1)OCCCOC(=O)CNC(=O)c1ccccc1	18%	-1%	0%	5%	/	8%
Nc1nnc(SCCCOc2ccc(F)cc2)s1	-5%	3%	-4%	1%	/	15µM*
CCc1ccc2c(c1)c1nc(C)sc1n2CC(=O)OC	-4%	-2%	1%	-5%	-13%	12µM*
CN(CC(=O)Nc1ccc(Cl)c(C(F)(F)F)c1)C(=O)c1cccc2cccnc12	-7%	-3%	-10%	0%	/	1%
O=C(O)c1ccc(NC(=O)c2ccc3c(c2)C(=O)N(CC2CCCO2)C3=O)cc1 (stereo not given)	-1%	-2%	3%	2%	/	?
Cc1ccc(/C=N/NC(=O)Cc2cccs2)o1	-3%	11%	10%	7%	2%	-9%
CCc1ccc(/C=C2/SC(=S)N(CCC(=O)Nc3ccc(C(=O)O)cc3)C2=O)cc1	-4%	-6%	19%	-4%	/	0.85µM*
CCOc1ccc2oc(C(=O)Nc3ccc4c(c3)OCO4)c(C)c2c1	?	2.8µM*	3.2µM*	?	/	5.4µM*
CCC1CCCCN1S(=O)(=O)c1cc(C(=O)Nc2ccc(C)c(F)c2)ccc1F (stereo not given)	/	/	/	/	/	2%
CCOC(=O)Nc1nnc(-c2ccc(OC)c(OC)c2)s1	4%	6%	-3%	-3%	5.6µM*	1%
c1ccc(-c2cc(-c3nc4ccccc4[nH]3)c3ccccc3n2)cc1	-17%	-1%	1%	-2%	-100%	?
COc1ccc(CC(=O)Nc2cccc(-c3nnc(-c4ccc(C)cc4)o3)c2)cc1OC	-18%	-5%	-2%	21%	-132%	3µM*
O=C1CCc2cc(NS(=O)(=O)c3cc(F)ccc3F)cc3c2N1CC3	20%	-3%	-1%	-4%	/	6%
Cc1cc(C)c(C#N)c(SCC(=O)Nc2c(C)n(C)n(-c3ccccc3)c2=O)n1	3%	/	/	-1%	/	/
COc1ccc(NC(=O)Nc2ccc(Br)cn2)cc1OC	14%	3%	1%	3%	-2%	?
Cc1ccnc(NC(=O)c2ccc(OCC3CCCO3)cc2)c1 (stereo not given)	?	0.13µM*	0.28µM*	-10%	/	0.95µM*
CC(C)c1cc(C(=O)N/N=C/c2ccco2)n[nH]1	?	?	?	?	16µM*	17µM*
CCOC(=O)CCn1cnc2onc(-c3cc(OC)ccc3Cl)c2c1=O	/	/	/	/	17%	-6%
COC(=O)[C@@]1(Cc2ccccc2)[C@H]2c3cc(C(=O)N(C)C)n(CCN4CNCC4=O)c3C[C@H]2CN1C(=O)c1ccccc1	/	/	/	/	-4%	/
CCN1CCN(C(c2cccc(F)c2)c2c(O)cc(C)n(Cc3ccco3)c2=O)CC1 (stereo not given)	/	/	/	/	/	-16%
COc1ccc(NC(=O)C2CCCN(c3ncccn3)C2)cc1 (stereo not given)	?	2.8µM*	?	?	/	17µM*
CSc1ncccc1C(=O)Nc1nc2ccc(S(C)(=O)=O)cc2s1	4%	28%	13%	14%	9%	21µM*
CCOC(=O)C1CCN(C(=O)CCCOc2ccccc2)CC1	?	?	?	?	30%	9.5µM*
Cc1cc(C)cc(OCC(=O)Nc2cccc(-c3nc4ncccc4o3)c2)c1	-16%	5%	2%	1%	1%	?
CCC(=O)Nc1ccc(NC(=O)c2ccccc2Cl)nc1	?	26%	13%	?	?	?
CCCCNC(=O)CSc1nc2cc3c(cc2c(=O)n1CCCCCC(=O)NCc1ccc(OC)cc1)OCO3	/	/	/	/	/	3%
Clc1ccc(-c2nc3cnccn3c2Nc2ccc3c(c2)OCO3)cc1	-5%	1%	-6%	6%	1%	?
Cc1ccc(Cl)cc1NC(=O)C(=O)N/N=C/c1ccc2c(c1)OCO2	?	-3%	-1%	1%	/	6%

Screening data as filed in PubChem BioAssay.
